Test results published in PubChem BioAssay AID1159580 (chemical genetic matrix, 2015).
About 2,000 (36%) of roughly 5,500 compounds were called active. About 18% were inconclusive and are not listed. Rule as the data show it: active = normalized growth mostly below about 0.91 (no sharp cut-off); inconclusive = no clear call, values can overlap the other calls; inactive = mostly above about 0.92. Some of the results follow.

Experiment: chemical genetic growth profiling, strain panel (AID 1159580);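 also: tested at 20 µM; growth read once vehicle control cultures reached saturation at 30 °C; 1 = growth at the plate median or of vehicle wells; lower values mean less growth of the strain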
Conditions: S. cerevisiae deletion strains, growth OD
[1] = locus YAL013W, strain DEP1, active compounds read low
[2] = locus YBR229C, strain ROT2, active compounds read low
[3] = locus YDL101C, strain DUN1, active compounds read low
[4] = locus YDR150W, strain NUM1, active compounds read low
[5] = locus YEL061C, strain CIN8, active compounds read low
[6] = locus YGR078C, strain PAC10, active compounds read low
[7] = locus YHR030C, strain SLT2, active compounds read low
[8] = locus YHR087W, strain rtc3, active compounds read low
[9] = locus YJL187C, strain SWE1, active compounds read low
[10] = locus YJR043C, strain POL32, active compounds read low
[11] = locus YJR075W, strain HOC1, active compounds read low
[12] = locus YLR039C, strain RIC1, active compounds read low
[13] = locus YLR058C, strain SHM2 (second series), active compounds read low
[14] = locus YLR085C, strain ARP6, active compounds read low
[15] = locus YLR262C, strain YPT6, active compounds read low
[16] = locus YML094W, strain GIM5, active compounds read low
[17] = locus YMR219W, strain ESC1, active compounds read low
[18] = locus YMR263W, strain SAP30, active compounds read low
[19] = locus YNL153C, strain GIM3, active compounds read low
[20] = locus YNL298W, strain CLA4 (second series), active compounds read low
[21] = locus YNL322C, strain KRE1, active compounds read low
[22] = locus YNR030W, strain Alg12, active compounds read low
[23] = locus YPL055C, strain LGE1, active compounds read low
[24] = locus YPL241C, strain CIN2, active compounds read low
[25] = locus YPR135W, strain CTF4, active compounds read low

Measured: normalized growth

CC(C)(C)c1ccc(-c2nc(-c3cc(C(C)(C)C)c(O)c(C(C)(C)C)c3)cs2)cc1
inactive: [1] 1.01 | [2] 1 | locus YCL061C, strain MRC1, active compounds read low 1.03 | [3] 1.02 | locus YDL134C, strain PPH21, active compounds read low 1.02 | [4] 0.912 | [5] 1.03 | [6] 1.02 | [7] 1.09 | [8] 1.01 | [9] 1.01 | [10] 1.01 | [11] 1.03 | [12] 1.08 | [13] 1.01 | [14] 1.21 | [15] 1.04 | [16] 1.03 | [17] 1.01 | [18] 0.947 | [19] 0.988 | [20] 1.05 | [21] 1.01 | [22] 1.03 | [23] 1.17 | [24] 1.13 | [25] 1.07

Cc1ccc(-c2csc(-c3ccc(Cl)cc3)n2)c(C)c1
inactive: [1] 0.979 | [2] 0.978 | [3] 0.968 | [4] 0.987 | [5] 0.914 | [6] 0.989 | [8] 0.956 | [9] 0.994 | [10] 0.994 | [11] 1.01 | [12] 0.926 | [13] 0.988 | [15] 0.952 | [16] 0.9 | [17] 0.998 | [18] 1.01 | [19] 1.01 | [20] 0.908 | [21] 0.987 | [22] 0.949 | [23] 0.968 | [24] 1.1 | [25] 0.772
active: [7] 0.611 | [14] 0.753 | locus YOL006C, strain TOP1, active compounds read low 0.686

Cc1ccc(-c2csc(-c3cccnc3)n2)c(C)c1
active: [7] 0.763 | locus YLR113W, strain HOG1, active compounds read low 0.854 | locus YPL256C, strain CLN2, active compounds read low 0.849
inactive: locus YAR019C, strain CDC15, active compounds read low 0.948 | locus YBL105C, strain PKC1, active compounds read low 0.967 | locus YBR135W, strain CKS1, active compounds read low 0.954 | locus YBR136W, strain MEC1, active compounds read low 0.958 | locus YBR160W, strain CDC28, active compounds read low 0.963 | locus YDL017W, strain CDC7, active compounds read low 0.967 | locus YDL028C, strain MPS1, active compounds read low 0.964 | [3] 0.938 | locus YDL108W, strain KIN28, active compounds read low 0.964 | locus YDL132W, strain cdc53, active compounds read low 0.946 | locus YDL214C, strain PRR2, active compounds read low 0.88 | locus YDR052C, strain DBF4, active compounds read low 0.96 | locus YDR054C, strain cdc34, active compounds read low 0.943 | locus YDR226W, strain ADK1, active compounds read low 0.964 | locus YDR477W, strain SNF1, active compounds read low 0.87 | locus YER123W, strain YCK3, active compounds read low 0.769 | locus YER133W, strain GLC7, active compounds read low 0.85 | locus YFL009W, strain cdc4, active compounds read low 0.954 | locus YFL029C, strain CAK1, active compounds read low 0.943 | locus YFR003C, strain YPI1, active compounds read low 0.959 | locus YFR019W, strain FAB1, active compounds read low 0.821 | locus YFR028C, strain CDC14, active compounds read low 0.947 | locus YGR040W, strain KSS1, active compounds read low 0.832 | locus YGR052W, strain FMP48, active compounds read low 0.933 | locus YGR092W, strain DBF2, active compounds read low 0.737 | locus YHR079C, strain IRE1, active compounds read low 0.839 | locus YHR082C, strain KSP1, active compounds read low 0.901 | locus YHR205W, strain SCH9, active compounds read low 0.886 | locus YIL147C, strain SLN1, active compounds read low 0.957 | locus YJL095W, strain BCK1, active compounds read low 0.772 | locus YJL128C, strain PBS2, active compounds read low 0.946 | locus YJL157C, strain FAR1, active compounds read low 0.898 | locus YJR016C, strain ILV3, active compounds read low 0.956 | locus YJR066W, strain TOR1 (second series), active compounds read low 0.796 | locus YJR066W, strain TOR1, active compounds read low 0.833 | locus YKL048C, strain ELM1, active compounds read low 0.939 | locus YKL067W, strain YNK1, active compounds read low 0.897 | locus YKL101W, strain HSL1, active compounds read low 0.914 | locus YKL193C, strain SDS22, active compounds read low 0.945 | locus YKL203C, strain TOR2, active compounds read low 0.847 | locus YLR133W, strain CKI1, active compounds read low 0.905 | locus YLR403W, strain SFP1, active compounds read low 0.809 | locus YML070W, strain DAK1, active compounds read low 0.891 | locus YMR001C, strain CDC5, active compounds read low 0.957 | locus YMR205C, strain PFK2 (second series), active compounds read low 0.879 | locus YMR277W, strain FCP1, active compounds read low 0.951 | locus YNL006W, strain LST8, active compounds read low 0.96 | locus YNL020C, strain ARK1, active compounds read low 0.898 | locus YNL161W, strain CBK1, active compounds read low 0.96 | locus YNL183C, strain NPR1, active compounds read low 0.826 | locus YNL207W, strain RIO2, active compounds read low 0.935 | locus YNL222W, strain SSU72, active compounds read low 0.955 | locus YNL307C, strain MCK1 (second series), active compounds read low 0.862 | locus YOL078W, strain AVO1, active compounds read low 0.953 | locus YOL136C, strain PFK27, active compounds read low 0.894 | locus YOR061W, strain CKA2, active compounds read low 0.912 | locus YOR119C, strain RIO1, active compounds read low 0.881 | locus YOR231W, strain MKK1, active compounds read low 0.841 | locus YOR329C, strain SCD5, active compounds read low 0.951 | locus YPL031C, strain PHO85, active compounds read low 0.832 | locus YPL153C, strain RAD53, active compounds read low 0.838 | locus YPL204W, strain HRR25, active compounds read low 0.796 | locus YPL209C, strain IPL1, active compounds read low 0.955 | locus YPR025C, strain CCL1, active compounds read low 0.959 | locus YPR106W, strain ISR1, active compounds read low 0.957 | locus YPR111W, strain DBF20, active compounds read low 0.966 | strain NNK1, active compounds read low 0.947 | strain TSCII, active compounds read low 0.948
